# Data from ChEMBL document CHEMBL3988442, “University of Dundee, Small-Polar-MMV Screening Library” (2021).
# Out of some 48,000 compounds screened, about 13,000 (27%) showed an effect of 50% or more. The list shows a part of the results.
# Tested on: Wolbachia pipientis
# Assay: Anti-Wolbachia Cell-Based Screen
# Type: functional
# Parameters: scale not given: in the data most compounds retested in dose-response had high values
# Conditions: 5 µM
row,Structure (SMILES),Percent Effect
1,CC(=O)NCCNC(=O)CN1CCN(Cc2nccn2C)C(C)C1 (stereo not drawn),1.772%
2,Cc1cc2ccncc2n1CC1(O)CCN(C(=O)c2cccnc2)CC1,107.2%
3,O=C(C1CCCO1)N1CCCC2(CCN(c3cccnc3)CC2)C1.O=C(O)C(F)(F)F (stereo not drawn),111.1%
4,N#CCCNC(=O)CSc1cc(F)ccc1F,8.044%
5,Cc1ccc2c(c1)N(C(=O)c1nccnc1N)CC(C)O2 (stereo not drawn),-0.6709%
6,Cc1nc(O)cc(C2CCN(Cc3ccc(F)c(F)c3)C2)n1.O=C(O)CC(O)(CC(=O)O)C(=O)O (stereo not drawn),92.59%
7,Cc1c(CNC(=O)c2cn(CCC3CCCCN3)nn2)cnn1C (stereo not drawn),10.08%
8,Cc1ccc(N2CCC3(CC2)CCN(C2CCOC2)CC3)nn1.O=C(O)C(F)(F)F (stereo not drawn),-7.269%
9,Cn1ncc2ccc(C3CCCN(C(=O)Cc4cccs4)C3)nc21 (stereo not drawn),73.59%
10,Cc1ccc(OCC(=O)NCc2sccc2C)nc1,-2.294%
11,COc1ncccc1NC(=O)N1CCC(c2ccc(O)cc2)CC1,-2.726%
12,CN1CCC(Cc2cc(N(C)C)ncn2)C1 (stereo not drawn),110.8%
13,CN1CCCc2c1nc1c(c2N)CCC1,99.68%
14,Cn1cnc(NC(=O)C2CC(=O)N(c3cccc(F)c3)C2)n1 (stereo not drawn),77.24%
15,CN(CC1CC1)C(=O)CN1CCCC1c1cnn(C)c1 (stereo not drawn),-56.85%
16,Cc1ccc2[nH]c(=O)c(CN(C)Cc3cc(C4CC4)[nH]n3)cc2c1,-5.439%
17,Cc1nc(NCCN2CCCC2=O)cc(C2CN(C(C)C)CCO2)n1 (stereo not drawn),108.1%
18,CS(=O)(=O)N1CCOCC2(CN(Cc3ccsc3)CCO2)C1.O=C(O)C(F)(F)F (stereo not drawn),-5.064%
19,COc1ncnc2c1CCN(C(=O)Cc1cccc(F)c1)CC2,3.249%
20,Cc1ccc(CCNC(=O)NC2CCN(CC(F)(F)F)C2=O)cn1 (stereo not drawn),-2.04%
21,O=C(O)C(F)(F)F.O=C(c1cccnc1)N1CCC2(CC1)CCN(c1ccsc1)C2=O,13.97%
22,COc1cc(OC)cc(-n2ccnc2-c2cc3n(n2)CCNC3)c1,-3.796%

row,Structure (SMILES),Percent Effect
1,CC(CO)(NCc1noc(Cc2ccccc2)n1)C1CCCCC1 (stereo not drawn),91.55%
2,CC(C)CN(Cc1ccccn1)Cc1ccccc1C(=O)O,-7.566%
3,CC(=O)c1ccc(C(=O)N2C[C@@H](CN3CCCC3)[C@@H](CO)C2)cc1,-35.7%
4,CN(c1ccccc1)c1ccc(CC2CCCN(CCO)C2)nn1 (stereo not drawn),94.33%
5,Cc1cc(CN2CCCC(NS(C)(=O)=O)C2)ccc1-n1cncn1 (stereo not drawn),11.85%
6,CCc1csc(NC(=O)NCc2ccccn2)n1,-8.56%
7,CC(NC(=O)N(C)Cc1ccsc1)c1ccc2c(c1)NC(=O)CO2 (stereo not drawn),-9.283%
8,N#Cc1ccc(F)c(CNC(=O)NCCC(=O)NC2CCCC2)c1,6.795%
9,CC(C)C(=O)NCc1cccc(N2CCCCC2=O)c1,-5.894%
10,CCNc1cc2c(nn1)CCN(C(=O)CCc1c(C)noc1Cl)C2,92.82%
11,Cc1ncc(CN2CCCC(O)(c3ccc(F)cc3)CC2)n1C.O=C(O)CC(O)(CC(=O)O)C(=O)O (stereo not drawn),96.51%
12,CSCc1nc(CNC(=O)C2CCCN(C(=O)N(C)C)C2)cs1 (stereo not drawn),1.326%
13,CCN(CC)c1ccc(NS(=O)(=O)c2cnn(CC)c2)cn1,-19.91%
14,Cc1nsc(N2CCN(C(=O)Nc3cccc(F)c3)CC2)n1,-8.293%
15,OCC1CN(Cc2nc(C(F)(F)F)cs2)c2ccccc2O1 (stereo not drawn),3.254%
16,CC1CN(CCC(=O)NCCc2cccnc2)Cc2ccccc2O1 (stereo not drawn),11.18%
17,Cc1ccccc1CS(=O)(=O)CC(=O)N(C)Cc1cccc(F)c1,-33.07%
18,O=C(NC[C@H]1OC[C@@H](N(CC2CC2)CC2CC2)[C@@H]1O)Nc1ccccc1,-9.212%
19,COc1ccc(Cc2noc(C3=NN(C)C(=O)CC3)n2)cc1OC,-17.82%
20,CC(C)[C@@H]1CN(C2CCN(Cc3ccccc3)CC2)C[C@H]1NS(C)(=O)=O,57.6%
21,Cn1c(C(=O)N2CCc3[nH]cnc3C2C(=O)O)ccc1-c1ccccc1 (stereo not drawn),10.75%
22,CN(Cc1ccncc1)Cc1nccn1Cc1ccccc1,10.06%

row,Structure (SMILES),Percent Effect
1,COCCC(=O)N1CCC(Nc2ncc(Br)cn2)CC1,-2.915%
2,Cc1nnc(NC(=O)N2CCCN(C3CCCC3)CC2)s1,-2.14%
3,COCCc1noc(CN2CCN(CC(O)c3ccccc3)CC2)n1 (stereo not drawn),5.305%
4,O=C(c1ccncc1)N1CCC(Oc2cccc(C(F)(F)F)c2)CC1,-12.2%
5,COc1cc(-c2nc(N)n[nH]2)cc(OC)c1OC,107.9%
6,CN(C)C(=O)CO[C@@H]1CN(Cc2ccccc2F)[C@@H]2CCCO[C@@H]21.O=C(O)C(F)(F)F,-3.753%
7,O=C1NCCCCC1NC(=O)C1(Oc2ccc(Cl)cc2)CCNCC1 (stereo not drawn),4.291%
8,CSc1ccc(C(O)CNS(=O)(=O)C2CC2)cc1 (stereo not drawn),2.179%
9,COCC1CN(C(=O)COc2ccccc2C)Cc2ncn(C)c21.O=C(O)C(F)(F)F (stereo not drawn),-9.212%
10,CN(Cc1nnc(C2CC2)o1)C(c1ccc(F)cc1)c1cccnc1 (stereo not drawn),14.1%
11,CCc1cnc(C)nc1NCC(O)CN1CCCCCC1 (stereo not drawn),-1.473%
12,Cc1cc(C(=O)Nc2cnn(CC(=O)NC3CCCC3)c2)c(C)s1,2.888%
13,Cc1n[nH]c(C)c1NC(=O)CN1CCN(c2nccs2)C(C)C1 (stereo not drawn),95.63%
14,COC(=O)C(O)C1CCN(CCc2ccc(C)cc2)CC1 (stereo not drawn),-9.232%
15,NC(=O)CN1CCC(C(=O)NCc2ccc3nonc3c2)CC1,-14.82%
16,O=C(Nc1ccncc1)NC1CCN(c2ccccc2Cl)C1=O (stereo not drawn),1.637%
17,CC(C)c1cc(C(=O)N2CCN(c3ccncc3)CC2)n(C)n1,12.18%
18,CC(C)N1CCC(C(=O)N2CCC(C(O)c3nccn3C)CC2)CC1 (stereo not drawn),119.5%
19,Cc1nc(CN2C[C@@H]3CN(C(=O)c4ccoc4C)C[C@@H]3C2=O)cs1,-24.28%
20,Cc1c(I)cccc1C(=O)NCC1(CO)CC1,-20.46%
21,COc1c(C2CCCN2c2ncnc3c2cnn3C)c(C)nn1C (stereo not drawn),-11.95%
22,CCOCC(O)CN1CCN(C(=O)c2ccc(OC)cc2F)CC1 (stereo not drawn),5.863%

row,Structure (SMILES),Percent Effect
1,CN1Cc2ccccc2CC2(CCN(C(=O)N3CCOCC3)CC2)C1=O,102.4%
2,NC1(C(=O)NCC2CCCN(Cc3cccc4nonc34)C2)CCC1 (stereo not drawn),-1.452%
3,CC1CN(C(=O)NCCn2ccnc2)CCO1 (stereo not drawn),-11.62%
4,Cc1c(C(=O)NCC(F)(F)F)nnn1-c1ccccc1Cl,-14.83%
5,Cc1cc(CN(C)C(=O)NC2CCCC2)no1,-3.677%
6,CCN1CCN(C(=O)C(C)SC)CC1 (stereo not drawn),-3.808%
7,Cc1cnn(CC(C)NCc2cc(=O)n3cc(C)ccc3n2)c1 (stereo not drawn),5.917%
8,O=C(c1cc(-c2ccc(O)cc2)n[nH]1)N1CCCC1c1cccnc1 (stereo not drawn),-9.956%
9,Cc1ccc(N(C)[C@@H]2CC[C@@H]3CN(C(=O)Cc4cccs4)C[C@@H]32)nn1,112.9%
10,Fc1ccc(F)c(CN2CCC(c3cnccn3)CC2)c1,76.33%
11,COCC(=O)N1CCN(Cc2cc(-c3ccncc3)nn2C)CC1,92.41%
12,Cn1cc(CN2CCCC3(CCN(C(=O)c4ccccn4)C3)C2)cn1.O=C(O)C(F)(F)F.O=C(O)C(F)(F)F.O=C(O)C(F)(F)F (stereo not drawn),5.668%
13,CSc1cc2c(cc1NC(=O)NCc1ccncc1)OCCO2,0.1832%
14,CC(C)NC(=O)NCc1nnc2n1C(C(=O)N(C)C)CC2 (stereo not drawn),107%
15,O=C(O)C(F)(F)F.c1cnc(N2Cc3nccn3CC(COc3cccnc3)C2)nc1 (stereo not drawn),111.9%
16,O=C(NCc1nc(C2CCCCC2)no1)C1CC(=O)N(C2CC2)C1 (stereo not drawn),-21.27%
17,CC(C)N1CCC(CN2CCn3nc(CNC(=O)N(C)C)cc3C2)CC1,6.322%
18,Cc1ccc(CNC(=O)C2c3c(ncn3C(C)C)CCN2S(C)(=O)=O)o1 (stereo not drawn),-24.24%
19,CN(C)CCOCc1nnc2n1CCN(Cc1cccs1)CC2.O=C(O)C(F)(F)F.O=C(O)C(F)(F)F,101.6%
20,COc1cccc(-n2nnc(C(=O)N3CCCC3)c2C)c1,-5.233%
21,O=C(NCCc1ccncc1)c1ccc(N2CCOCC2)cc1,-6.093%
22,O=C(NCc1ccccc1)NCC1CCN(Cc2ccsc2)CC1,116.2%

row,Structure (SMILES),Percent Effect
1,Cc1cc(NC(=O)CN2CCN(c3nccs3)C(C)C2)no1 (stereo not drawn),110.3%
2,CC(Cn1cccn1)NC(=O)Nc1nccs1 (stereo not drawn),-3.735%
3,CCOc1cccc(COC(=O)c2scnc2C)n1,-15.18%
4,Cc1ccc(-c2cccc(N3CCC(NC4CCOCC4)CC3)c2)cc1,106.4%
5,Cc1ccc(C(=O)O)cc1S(=O)(=O)N(CC(C)O)c1ccccc1 (stereo not drawn),-9.364%
6,CCOCC1C[C@@H]2OCCN(C(=O)c3ccc[nH]3)[C@H]2C1 (stereo partly drawn),-14%
7,Cc1ccc(CNC(CN2CCN(C)CC2)c2ccccc2)cc1 (stereo not drawn),3.62%
8,CC(Nc1ccc(CCN2CCCCC2)cc1)C(=O)N(C)CCC#N (stereo not drawn),-7.662%
9,c1ccn2cc(CN3CCCC(c4ccn[nH]4)C3)nc2c1 (stereo not drawn),9.447%
10,O=C(N1CCCC1)N1CCC2(CC(=O)N(c3ccc4c(c3)OCO4)C2)C1 (stereo not drawn),-19.45%
11,COc1cccc(C(=O)N2CCCC(C(=O)CCc3ccccc3)C2)c1 (stereo not drawn),-1.62%
12,Cc1cccc(SC2CCN(C(=O)CCCn3cnnn3)CC2)c1,97.25%
13,CCCn1ncc(-c2ccnc(NC3CCSC3)n2)c1C (stereo not drawn),-13.99%
14,CC(C)OCCN(C)CC(c1cccs1)N1CCOCC1 (stereo not drawn),-0.1545%
15,CC(=O)Nc1nc(C2CCN(C(=O)Cc3ccccc3)CC2)cs1,87.03%
16,O=C([C@@H]1CCO[C@@H]2CCN(Cc3ccco3)C[C@H]21)N1CCCCO1,1.589%
17,CCNS(=O)(=O)c1ccc(C)c(C(=O)N(C)Cc2ccccc2C)c1,-10.61%
18,CCCC(=O)N1CCC(C(=O)NCCNc2ncccn2)CC1,97.7%
19,CC(O)CN1CCN(C(=O)c2cnn(-c3ccccc3F)c2)CC1 (stereo not drawn),-7.908%
20,Cc1ccc(-c2cccc(-c3ccn(CCN4CCCC4)n3)c2)nn1,-8.933%
